# Experimental data as given in paper PMC4336329 (PLoS ONE, 2015).
# About 14,000 (4.5%) of roughly 310,000 compounds showed an effect of 50% or more. Effects have a minus sign here. The list comes from a sample in which strong results are over-represented; it also holds similar structures and randomly drawn compounds.
# Target: human ether-à-go-go-related gene (hERG) potassium channel (human, UniProt Q12809)
# Assay: primary screen, population patch clamp on CHO cells stably expressing hERG; higher = less effect of the substance
# 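Also: peak tail current of the secondary pulse compared with the same well before compound.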
# Chain of human ether-à-go-go-related gene (hERG) potassium channel (Q12809 whole entry, looked up): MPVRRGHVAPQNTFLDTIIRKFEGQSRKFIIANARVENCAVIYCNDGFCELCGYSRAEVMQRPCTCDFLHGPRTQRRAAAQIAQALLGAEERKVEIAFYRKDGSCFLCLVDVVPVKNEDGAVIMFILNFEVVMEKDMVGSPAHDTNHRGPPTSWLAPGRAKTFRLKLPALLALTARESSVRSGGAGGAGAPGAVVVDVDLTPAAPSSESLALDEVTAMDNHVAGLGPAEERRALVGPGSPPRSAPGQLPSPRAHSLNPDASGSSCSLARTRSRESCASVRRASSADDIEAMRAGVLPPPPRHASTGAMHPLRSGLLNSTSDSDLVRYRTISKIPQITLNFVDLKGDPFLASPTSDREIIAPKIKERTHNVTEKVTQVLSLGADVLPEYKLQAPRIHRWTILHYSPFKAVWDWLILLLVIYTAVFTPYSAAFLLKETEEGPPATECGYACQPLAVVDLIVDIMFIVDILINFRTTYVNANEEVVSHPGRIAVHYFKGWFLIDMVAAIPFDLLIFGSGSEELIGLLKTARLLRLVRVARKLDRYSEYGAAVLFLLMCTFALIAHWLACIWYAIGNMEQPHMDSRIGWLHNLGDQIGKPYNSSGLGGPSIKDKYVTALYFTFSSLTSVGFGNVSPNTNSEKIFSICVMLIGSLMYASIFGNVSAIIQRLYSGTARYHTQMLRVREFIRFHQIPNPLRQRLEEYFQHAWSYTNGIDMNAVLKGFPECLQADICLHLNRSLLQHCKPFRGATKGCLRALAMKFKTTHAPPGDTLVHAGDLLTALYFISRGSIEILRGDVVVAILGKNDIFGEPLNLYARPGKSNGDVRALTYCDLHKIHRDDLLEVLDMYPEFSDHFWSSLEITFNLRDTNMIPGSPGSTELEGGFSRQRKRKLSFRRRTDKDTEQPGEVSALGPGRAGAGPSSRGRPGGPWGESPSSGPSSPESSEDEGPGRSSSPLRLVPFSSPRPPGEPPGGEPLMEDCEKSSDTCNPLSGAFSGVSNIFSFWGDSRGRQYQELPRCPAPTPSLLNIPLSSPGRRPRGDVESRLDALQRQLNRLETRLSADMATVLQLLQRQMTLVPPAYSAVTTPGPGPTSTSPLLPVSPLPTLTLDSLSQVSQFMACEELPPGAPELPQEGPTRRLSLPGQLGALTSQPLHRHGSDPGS
row,SMILES,"hERG current change (%, negative = inhibition) at 10uM"
1,NC(=O)C1CCN(S(=O)(=O)Cc2ccccc2Cl)CC1,14.8%
2,COCCNC(=O)C(c1ccc(F)cc1)N(CCOC)C(=O)CCC(=O)Nc1nccs1 (centres unmarked),0.0239%
3,CCN(CC(=O)Nc1c(F)cccc1F)C(=O)Cc1c(C)nc2ccccc2c1C,-55.1%
4,O=C(NCC(c1cccnc1)N1CCN(c2ccc(F)cc2)CC1)C1CCCCC1 (centres unmarked),-45.5%
5,COC(=O)c1ccc(NC(=O)COc2ccc(S(=O)(=O)N3CCCCC3)cc2)cc1,-9.57%
6,CC(C)(O)C#Cc1ccc(C(=O)N2CCN(c3ccc(Cl)cc3)CC2)cc1,-9.19%
7,CCNc1nc(CN2CCOCC2)nc2sc3c(c12)CCC3,-7.54%
8,O=C(COc1ccccc1)NNc1nc2c(F)cc(F)cc2s1,-62.6%
9,O=C(CCCc1ccccc1)Nc1ccnn1C1CCN(Cc2ccccn2)CC1,-15.2%
10,Cc1ccc(-c2ccc(=O)n(CC(=O)NCCN(CC(C)C)CC(C)C)n2)cc1,-16.3%
11,Cc1ccc(Cl)cc1N1CCN(Cc2cc3c(cc2O)CCC3)CC1,4.92%
12,CCC(C)c1ccccc1N1CC(C(=O)N2CCN(C(=O)c3ccco3)CC2)CC1=O (centres unmarked),-12.6%
13,Cc1nc2ncnn2c(C)c1CCC(=O)N1CCc2ccccc2C1,-63.4%
14,COc1ccc(C(=O)c2cn[nH]c2-c2ccc(C)cc2O)cc1,-2.49%
15,CC(=O)Nc1c2c(nn1-c1cccc(Cl)c1)CS(=O)(=O)C2,-16.8%
16,CCN(CC)CCNc1nc2c(c(=O)n(C)c(=O)n2C)n1C/C=C(/C)Cl,-58.9%
17,Cc1cccc2cc(CN(Cc3cccnc3)C(=S)NCCCN(C)C)c(=O)[nH]c12,3.93%
18,Fc1ccc(NC(=S)NCCc2ccccn2)cc1,7.88%
19,Cc1ccccc1CS(=O)(=O)Cc1ccc(C(=O)NCCCN2CC(C)CC(C)C2)o1 (centres unmarked),-36.1%
20,CSc1ccc2c(c1)C(N1CCN(C)CC1)Cc1ccc(F)cc1S2.O=C(O)/C=C\C(=O)O (centres unmarked),-58.8%

row,SMILES,"hERG current change (%, negative = inhibition) at 10uM"
1,CC1Nc2ncnc(N3CCN(c4ccccn4)CC3)c2N(Cc2ccccc2)C1=O.O=C(O)C(F)(F)F (centres unmarked),-19.8%
2,COc1ccc(Nc2ccnc3ccccc23)cc1.Cl,-33.8%
3,COc1ccc(CCC(=O)N2CC(C)OC(C)C2)cc1 (centres unmarked),5.02%
4,COc1ccccc1CCN1CCCC(CN(C)CC(C)(C)CO)C1 (centres unmarked),-0.609%
5,CCOC(=O)c1c(Nc2ccccc2)sc(/C=C2\C=Nc3ccccc32)c1O,0.585%
6,Cc1ccc(NC(=O)CSc2nc(=O)n(CCCN(C)C)c3c2CCC3)c(C)c1,-50.6%
7,C/C=C(\C)C(=O)NCCN1C2=NC[C@@H](C)N2C[C@H]1Cc1ccc(O)cc1,12.9%
8,COc1ccc([C@H]2CC(=O)C=C(c3ccc(Cl)cc3C)C2)cc1,4.03%
9,CC(C)n1c(N2CCN(C(=O)Nc3ccc(Cl)cc3)CC2)nc2ccccc21,-36.3%
10,CO[C@@]1(NC(=O)C2SC(=C(C(N)=O)C(=O)O)S2)C(=O)N2C(C(=O)O)=C(CSc3nnnn3C)CS[C@@H]21 (some centres unmarked),13.6%
11,Cc1sc(NC(=O)C2CCCCC2C(=O)O)c(C(N)=O)c1-c1ccc(C(C)C)cc1 (centres unmarked),-9.39%
12,CCCn1c(C(Cc2ccccc2)NC(=O)COC)nc2ccccc21 (centres unmarked),2.2%
13,Cc1c(Cl)ccc2c(C(=O)NC(C)c3ccncc3)cc(-c3ccncc3)nc12 (centres unmarked),-59.3%
14,Nc1c(-c2ccccc2)sc2ccc3ccccc3[n+]12.O=S(=O)([O-])c1ccccc1,-58.3%
15,Cc1[nH]n(-c2ccccc2)c(=O)c1C=NCC1CCCO1 (centres unmarked),13.8%
16,S=c1[nH]c2cnccc2n1Cc1ccccc1,12.4%
17,O=C(Cc1csc(NC(=O)c2ccccc2)n1)NO,8.93%
18,Cc1ccc(Cc2nnc(SCC(=O)Nc3ccc(C)cc3C)[nH]c2=O)cc1,5.33%
19,O=C(CN1CCN(S(=O)(=O)c2ccc(F)c(Cl)c2)CC1)N1CCc2ccccc21,-34.7%
20,C=CCSc1nc(N(CC)CC)c2sccc2n1,-12.4%

row,SMILES,"hERG current change (%, negative = inhibition) at 10uM"
1,Cc1nnc(SCc2ccc(Cl)cc2)nc1/C=C/N(C)C,-72.6%
2,Cc1ccc(S(=O)(=O)N2CC(=O)NC(=O)C2)cc1,6.07%
3,COCCSc1nnc(NS(=O)(=O)c2ccc(F)cc2)s1,3.84%
4,O=c1cc(CN2CCN(S(=O)(=O)c3ccccc3[N+](=O)[O-])CC2)nc2sccn12,-53.7%
5,COC(=O)c1ccccc1NC(=O)NCc1ccccn1,-6.01%
6,CN(C)C(=O)Cn1cnc2c(cnn2-c2ccc(F)cc2)c1=O,-2.06%
7,Cc1ccc(S(=O)(=O)N2CCOCC2)cc1NC(=O)COC(=O)CCC(=O)c1cccs1,-13.8%
8,CC1(C)NC(=O)N(CC(=O)N2CCN(c3ccc([N+](=O)[O-])cc3)CC2)C1=O,-66.1%
9,Cc1ccc(C(=O)O/N=C(\N)c2ccccn2)c(C)c1,-3.86%
10,O=C(c1cccc(Cl)c1)N1CCN(Cc2ccc3c(c2)OCO3)CC1,-16.6%
11,CCOc1cc(CNC2CCCC2)cc(Cl)c1OCc1ccccc1.Cl,-10.3%
12,CC(OC(=O)c1ccc2ncsc2c1)C(=O)N1CCCC1 (centres unmarked),-56.9%
13,CCCOc1cccc(-c2cc(C(=O)N/N=C/c3ccccn3)c3ccccc3n2)c1,0.224%
14,Cc1nc2ccc(P(=O)(O)O)cc2s1,16.2%
15,Cc1ccccc1CC1(CO)CCCN(Cc2ccccc2Cl)C1 (centres unmarked),-25.6%
16,CCC(Sc1nnc(-c2ccc(C)c(Cl)c2)n1CC)C(=O)Nc1nccs1 (centres unmarked),-20.6%
17,O=C(Oc1ccnc2cc(Cl)ccc12)N1CCCCCC1,-23%
18,COc1ccc(CCNC(=O)Cn2nc(C)n3nc(-c4ccccc4)cc3c2=O)cc1OC,2%
19,CCOC(=O)n1n[n+]([O-])c2ccccc21,35.5%
